An excerpt weighted towards active compounds, which were near 4.2% of everything screened.
Sfp PPTase inh = inhibitors of Bacillus subtilis Sfp phosphopantetheinyl transferase. Q9F4F7. Potency, µM, inactives show largest response in the series, negative = inhibition, most hits filed as inhibitors. actives 3.5% (n = 310,000). Biochemical Sfp PPTase activity, qHTS;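 note: the enzyme is Sfp with the accession as filed and its product quenches rhodamine fluorescence; 0% = enzyme reaction without inhibitor and -100% = no enzyme wells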
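Reaction rates are the 30-min fluorescence difference (ex 525, em 598 nm) in wells containing 15 nM Sfp, 5 uM rhodamine-CoA and 12.5 uM BHQ-2-YbbR at pH 7.6 with 10 mM MgCl2.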
ALOX12 inh = blocks human arachidonate 12S-lipoxygenase. P18054. purified 12hLO, xylenol orange hydroperoxide absorbance. Potency, µM (doses to about 108 µM), for inactives: at the highest dose activity change, negative = inhibition, hits mostly inhibitors. actives 1.1% (n = 580,000). AID 1671190
Target sequence (P18054 whole entry, looked up): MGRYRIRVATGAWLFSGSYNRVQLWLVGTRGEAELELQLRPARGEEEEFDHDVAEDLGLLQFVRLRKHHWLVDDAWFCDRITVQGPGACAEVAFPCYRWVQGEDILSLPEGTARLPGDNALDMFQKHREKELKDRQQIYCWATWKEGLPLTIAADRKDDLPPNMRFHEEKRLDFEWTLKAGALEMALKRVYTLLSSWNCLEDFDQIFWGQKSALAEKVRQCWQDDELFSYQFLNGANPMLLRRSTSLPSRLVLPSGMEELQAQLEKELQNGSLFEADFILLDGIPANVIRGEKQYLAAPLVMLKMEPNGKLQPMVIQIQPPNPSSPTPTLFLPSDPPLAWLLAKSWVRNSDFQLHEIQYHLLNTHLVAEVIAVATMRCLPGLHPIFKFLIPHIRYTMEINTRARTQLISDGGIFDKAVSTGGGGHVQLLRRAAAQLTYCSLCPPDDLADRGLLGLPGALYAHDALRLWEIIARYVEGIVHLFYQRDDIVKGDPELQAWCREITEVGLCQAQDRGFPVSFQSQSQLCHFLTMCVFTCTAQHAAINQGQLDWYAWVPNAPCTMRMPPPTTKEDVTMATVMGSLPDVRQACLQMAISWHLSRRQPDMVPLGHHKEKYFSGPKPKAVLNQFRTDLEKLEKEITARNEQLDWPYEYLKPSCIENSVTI
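Hydroperoxide product was detected by ferrous iron/xylenol orange as the 573 to 405 nm absorbance ratio. Arachidonic acid at 40 uM (final) was turned over for 30 min at room temperature by 150 nM human 12hLO, pH 7.0 Hepes buffer, after 15 min compound preincubation.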
PLK1 PBD block = inhibitors of human PLK1 polo-box domain binding | Potency, µM, for inactives: max response, negative = inhibition, usual class: inhibitors | Plk1 PBD binding of FITC phosphopeptide, fluorescence polarization | P53350 | actives 2.8% (n = 360,000); note: series mostly up to about 57 µM; nearly all actives have a fitted effect of over 65% in size
VDR inh = vitamin D3 receptor (human) inhibition; P11473; VDR-SRC2-3 peptide fluorescence polarization, 2 h; Potency, µM, without a hit: max response, negative = inhibition, actives largely listed as inhibitors; actives 0.93% (n = 400,000); AID 504847
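Fluorescence polarization assay measuring small-molecule disruption of VDR binding to the coregulator peptide SRC2-3. Compounds were pin-transferred (23 nl) into the reagent mix and incubated 2 h at room temperature before reading.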
Numbers without * were called inactive; ? = inconclusive; . = no result shown; [ ] = remark or other dose. Calls come from the whole dose curve; as a rule, active = well fitted curve in the direction sought with a large enough effect; inconclusive = small, poorly fitted or top-dose-only effect, or another doubt; inactive = no such curve, though single readings can be large; an effect the other way counts as inactive or inconclusive. Unless noted, % is set by controls: 0 for no effect and ±100 for the full control effect; potency is the fitted concentration of half-maximal effect.

SMILES	Sfp PPTase inh	ALOX12 inh	PLK1 PBD block	VDR inh
CCCn1c(=O)c2[nH]c(C3CCCC3)nc2n(CCCOC(=O)c2ccc(S(=O)(=O)F)cc2)c1=O	.	.	.	-5%
CCN(c1ccc(C)cc1C)S(=O)(=O)c1nnc(NC(=O)c2ccco2)s1	14%	-11%	27µM*	12%
COc1cc2[nH]c(=S)n(-c3ccccc3)c(=O)c2cc1OC	3%	1%	-3%	16%
O=C(O)CN1C(=O)CN=C(c2ccccn2)c2cc(Cl)ccc21	50µM*	-3%	2%	10%
CSc1ccccc1NP1(=O)OCC(C)([N+](=O)[O-])CO1 (configuration not stated)	.	-11%	-11%	-2%
CCc1c(C)nc(N)nc1N1N=C1SCC(=O)OC	22%	-14%	-8%	-7%
COc1ccc(C2=NCC(=O)N(CC(=O)NCc3ccco3)c3sc4c(c32)CCCC4)cc1OC	50µM*	-15%	-7%	11%
O=C(O)C(Cc1cnc[nH]1)NS(=O)(=O)c1ccc(Cl)cc1 (configuration not stated)	-22%	-19%	8%	11%
CC(C)c1ccc(NC(=O)N2C[C@H]3C[C@@H](C2)c2cccc(=O)n2C3)cc1	11%	28%	-6%	6%
Cn1c(O)c(N=Nc2ccc(S(=O)(=O)N3CCOCC3)cc2)c(=O)n(C)c1=O	2%	?	-19%	-13%
CC1(C)N(O)C2CCCCC2N1O (configuration not stated)	56µM*	188%	-2%	8%
CCOCCSc1nc2c(c(-c3cccs3)c1C#N)CC/C2=C/c1cccs1	35µM*	-20%	-25%	-11%
Cc1ccc2c(c1)C1CN(C)CCC1N2C(=O)Nc1cccc(C(F)(F)F)c1 (configuration not stated)	-1%	-29%[57.4 µM]	-5%	2%
N[C@@H](CSCCCO)C(=O)O	50µM*	?	.	-26%
CC(C)(C)n1cccc1/C=C1\C(=O)NC(=O)N(c2ccccc2)C1=O	-27%	?	24µM*	18%
O=C1NC(=O)C(Nc2ccc(Cl)c(Cl)c2)C(=O)N1	.	-5%	-29%	40µM*
CC(=O)Oc1c2c(c(CC=C(C)C)c3c1C(=O)C1=CC4CC5C(C)(C)OC(C/C=C(\C)C(=O)O)(C4=O)[C@]15O3)OC(C)(CCC=C(C)C)C=C2 (some centres not stated)	25µM*	.	.	1.3µM*
COc1ccc(CC(=O)Nc2ccc(C#N)c(Cl)c2)cc1S(=O)(=O)N1CCOCC1	50µM*	?	4%	10%
O=C(Cc1ccccc1)N1CCN(Cc2cccnc2)CC1	79µM*	-16%	-6%	-1%
C=CCN1C(=O)NC(=O)/C(=C/c2ccc(OC)c(CSc3ccccn3)c2)C1=O	56µM*	?	4.7µM*	71µM*
COC(=O)/C(C)=C\CC12OC(C)(C)C3CC(C=C4C(=O)c5c(OC)c6c(c(CC=C(C)C)c5OC431)OC(C)(CCC=C(C)C)C=C6)C2=O (configuration not stated)	?	.	.	2µM*
COC(=O)C(O)(c1c(C)[nH]c2ccccc12)C(F)(F)F (configuration not stated)	1%	-15%	-11%	10%
CCCCOCN(C(=O)CCl)c1c(CC)cccc1CC	0%	.	.	?
O=S(=O)(Nc1c(O)ccc2ccccc12)c1ccc(F)cc1	.	?	11µM*	-12%
O=C(CSc1ccccn1)Nc1cccc2ccccc12	13%	2%	21µM*	-13%
SMILES	Sfp PPTase inh	ALOX12 inh	PLK1 PBD block	VDR inh
O=S(=O)(F)CCSc1nnc2sc3ccccc3n12	.	-3%	.	.
COC(=O)[C@]1(C)CC[C@@]2(C)CC[C@@]3(C)C4=CC=C5C(=CC(=O)C(O)=C5C)[C@@]4(C)CC[C@@]3(C)C2C1 (some centres not stated)	-85%	.	.	3.2µM*
O=C1NC(=S)NC(=O)C1Cc1ccccc1O	.	?	-1%	-1%
Cc1cc(C)c2c(CCN)c(C)[nH]c2c1	.	16%	.	.
COc1ccccc1N1CCN(Cc2ccccc2)CC1	?	?	4%	-17%
O=C(CN1C(=O)CN=C(c2ccccc2)c2ccccc21)NCc1ccco1	9%	3%	-12%	-7%
COc1ccccc1N1CCN(Cc2ccc3c(c2)OCO3)CC1	.	0.71µM*	4%	10%
CC(=O)N(C1=NCCCS1)c1ccccc1Cl	-5%	-2%	-16%	-17%
CC1([N+](=O)[O-])COP(=O)(Nc2ccc(Cl)cc2)OC1 (configuration not stated)	.	?	-3%	89µM*
CCN(CCO)c1ccc(N=Cc2c(O)n(C)c(=S)[nH]c2=O)cc1	40µM*	?	20%	-9%
CC(C)CCn1c(=O)c(C(=O)NCc2ccco2)c(O)c2ccccc21	9%	0%	-2%	10%
O=C1NC(=S)NC(=O)C1Nc1ccc(Cl)cc1	.	?	3µM*	?
O=C1C=CC(=O)C(Cl)=C1	4µM*	.	.	25µM*
CCOC(=O)c1c(C)n(CCOC)c2ccc(O)cc12	2%	0%	-7%	3%
COC(=O)CSc1n[nH]c(=S)s1	?	?	19µM*	-2%
C=CCN1C(=O)NC(=O)/C(=C/c2ccc(OC)c(COc3ccc(NC(C)=O)cc3)c2)C1=O	45µM*	0%	11µM*	79µM*
C[C@H](CO)N1C[C@H](C)[C@@H](CN(C)C(=O)Oc2cccc3ccccc23)OCc2cn(nn2)CCCC1=O	.	8%	?	.
CCN(CC)c1ccc(N=Cc2c(O)n(Cc3ccco3)c(=O)[nH]c2=O)cc1	-10%	?	54%	-25%
Cc1cc(/C=C2\C(=O)NC(=O)N(c3ccc(F)cc3)C2=O)c(C)n1-c1ccc(C(=O)O)cc1	-27%	?	?	-5%
Cc1cc(C)cc(N2C(=O)NC(=O)/C(=C/c3cccn3-c3ccc(Cl)cc3)C2=O)c1	50µM*	-14%	?	-5%
CC(C)CN1Cc2ccccc2-n2ccnc2C12CCN(C(=O)c1ccccc1F)CC2	.	77%	.	.
CN(C)[C@@H]1CN(C(=O)Cc2ccccc2F)C[C@H]1CO	.	4%	.	.
CCc1ccc(N2C(=O)NC(=O)/C(=C\c3cc(C)n(-c4cc(C(=O)O)cc(C(=O)O)c4)c3C)C2=O)cc1	-7%	?	?	-13%
O=C(CNC(=O)c1ccccc1)NCC(=O)OCC(=O)c1ccc([N+](=O)[O-])cc1	28µM*	-15%	0%	?
Cc1cccc(N2C(=O)NC(=O)/C(=C\c3cccn3-c3ccc(Cl)cc3)C2=O)c1	50µM*	0%	0.53µM*	17%
CC(C)NC(=O)N1C[C@@H]2C[C@H](C1)c1ccc(C3CCCCC3)c(=O)n1C2	.	32µM*	.	.
Nc1ccccc1C(=O)OC1CSC1	9%	?	-20%	-7%
COc1ccc(-c2cc([C@H]3CN4CC[C@H]3C[C@@H]4CNC(=O)Nc3ccccc3)n(C)n2)cc1OC	.	8%	.	.
CC1(O)C[C@]2(C)N(O)C3CCCC[C@@H]3N2O1 (some centres not stated)	-10%	?	-11%	10%
